High-throughput results as filed in PubChem.
An excerpt weighted towards active compounds, which were near 13% of everything screened.
FMDV antiviral = antivirals against foot and mouth disease virus; 1.2% of 410,000 active; Potency, µM (series often up to 57.9 µM), for inactives: at the highest dose activity change, negative = inhibition, usual class: inhibitors; FMDV antiviral cell-based qHTS; calls by dose curve; tested in HEK293T cells; note: read-out not given here; potency is the fitted concentration of half-maximal effect; % is set by controls: 0 for no effect and ±100 for the full control effect; nearly all actives have a fitted effect of over 45% in size
HCV inh = blocks hepatitis C virus | Potency, µM (top dose mostly 41.8 µM), for the others: at the top dose activity change, negative = inhibition, actives largely listed as inhibitors | Huh7.5.1 HCVcc-Cre infection, luciferase reporter, 44 h | 3.4% of 340,000 active | AID 651820; active = well fitted inhibition curve with a large enough effect; inconclusive = small, poorly fitted or top-dose-only effect, or another doubt; inactive = no such curve, though single readings can be large or run the other way; note: potency is the fitted concentration of half-maximal effect; % is set by controls: 0 for no effect and ±100 for the full control effect
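Antiviral activity was scored by luciferase reporter output from cells infected with HCVcc-Cre (~0.5 moi) in presence of compound, 44 h infection period, cells seeded 1,000/well 4 h prior.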
MARV entry inh = blocks Marburg virus binding to or entry into cells; Marburg virus pseudotyped entry inhibition, cell reporter; Potency, µM (series often up to 37.8 µM), without a hit: at the highest dose activity change, negative = inhibition, most hits filed as inhibitors; 1.8% of 300,000 active; calls by dose curve; tested in HEK293 cells; note: potency is the fitted concentration of half-maximal effect; % is set by controls: 0 for no effect and ±100 for the full control effect
Shiga inhibitor = inhibitors of Shiga toxin in Vero cells. AID 2315. Vero cells, Shiga toxin protein synthesis inhibition reporter. 9.2% of 290,000 active. inhibition, % at 38.7 µM; in the data active = inhibition mostly above about 28%, no sharp cut-off; inactive = mostly below about 43%; note: 0% is about no effect
Cycloheximide cs = counter-screen for Shiga toxin inhibitors: cycloheximide protein synthesis inhibition | cell reporter, cycloheximide protein synthesis inhibition counterscreen | max response, % | 12% of 300,000 active | AID 2314; in the data active = max response mostly above about 13%, no sharp cut-off; inactive = mostly below about 14%; note: read at 38.3 µM for the half of the compounds with a filed dose; 0% is about no effect
Lassa entry inh = inhibitors of Lassa virus binding or cell entry | AID 540256 | Potency, µM (highest dose often 37.9 µM), inactives show at the top dose activity change, negative = inhibition, usual class: inhibitors | 1.2% of 300,000 active | Lassa virus pseudotype entry inhibition, cell reporter; calls by dose curve; tested in HEK293 cells; note: potency is the fitted concentration of half-maximal effect; % is set by controls: 0 for no effect and ±100 for the full control effect; nearly all actives have a fitted effect of over 50% in size
Numbers without * were called inactive; [ ] = dose if it differs, or a comment.

CCN(CC)CCn1c(C)nc2ccccc21 was read as FMDV antiviral -12%, HCV inh -16%, MARV entry inh -7%, Shiga inhibitor 20, Cycloheximide cs -2 and Lassa entry inh 7%.
`CC1(C)C[C@@H]2C[C@@](C)(CN2C(=O)c2cc(COc3cccc(C(F)(F)F)c3)on2)C1` gave FMDV antiviral -13%, HCV inh 10µM*, MARV entry inh inconclusive, Shiga inhibitor 42*, Cycloheximide cs 12 and Lassa entry inh -30%.
For COc1ccc(NC(=O)CCc2ccc(OC)c(OC)c2)cn1 the results were FMDV antiviral 2%, HCV inh 11%, MARV entry inh 2%[46.1 µM], Shiga inhibitor 16, Cycloheximide cs -1 and Lassa entry inh 14%.
Screening Cc1noc(C)c1COc1cccc(C(=O)Nc2ccccc2)c1 returned FMDV antiviral -2% and HCV inh inconclusive.
Screening Cc1cc(O)c(C(=O)Cc2csc(C)n2)c(O)c1 returned FMDV antiviral 49%, HCV inh 11%, Shiga inhibitor 83* and Cycloheximide cs 39*.
CCC1(COC(=O)Nc2cccc(Cl)c2)COC1 was read as FMDV antiviral 26%, HCV inh -14%, MARV entry inh -1%, Shiga inhibitor 51, Cycloheximide cs 22* and Lassa entry inh 14%.
`O=C(CN1CCN(c2ccccc2)CC1)Nc1ccc(OCc2ccccc2)cc1` gave FMDV antiviral 0%, HCV inh 11µM*, MARV entry inh inconclusive, Shiga inhibitor 10, Cycloheximide cs -2 and Lassa entry inh inconclusive.
CC1(c2ccc([N+](=O)[O-])cc2)Nc2ccccc2S1 (stereo unspecified) was read as FMDV antiviral 18%, HCV inh -6%, MARV entry inh 18%[46.1 µM], Shiga inhibitor 65*, Cycloheximide cs 33* and Lassa entry inh -3%[46.1 µM].
For CCOC(=O)c1c(NC(=O)CC2SC(N)=NC2=O)sc2c1CCC(C)C2 (stereo unspecified) the results were FMDV antiviral -25%, HCV inh inconclusive, MARV entry inh 37%, Shiga inhibitor 7, Cycloheximide cs -2 and Lassa entry inh -21%.
`COc1cc(Cl)c(C)cc1NC(=O)c1cc2c(=O)oc3ccccc3c2s1` gave FMDV antiviral 4%, MARV entry inh 25%[46.1 µM] and Lassa entry inh 9%[46.1 µM].
For O=C(NCC(=O)N1CCCC(C(F)(F)F)C1)c1ccc2ccccc2c1 (stereo unspecified) the results were FMDV antiviral 3%, HCV inh 19%, MARV entry inh 4%[46.1 µM] and Lassa entry inh 7%.
O=C1C(=O)N(CCN2CCOCC2)C(c2ccccn2)/C1=C(/O)c1ccccc1 (stereo unspecified) was read as FMDV antiviral 14%, HCV inh 2%, MARV entry inh 23%, Shiga inhibitor 109*, Cycloheximide cs 30* and Lassa entry inh 3%.
Screening CCN1CCN(c2ccc(NC(=O)c3ccco3)cc2)CC1 returned FMDV antiviral 43%, HCV inh -5%, Shiga inhibitor 34* and Cycloheximide cs 42*.
For CCOC(=O)c1ccc(NC(=O)NCc2ccccc2OC)cc1 the results were FMDV antiviral 11%, HCV inh 11µM*, MARV entry inh -17%[46.1 µM], Shiga inhibitor 15 and Cycloheximide cs 3.
Screening COc1ccc(NC(=O)c2ccccc2SC)cc1OC returned FMDV antiviral 30%, HCV inh -8%, MARV entry inh 10%, Shiga inhibitor -5, Cycloheximide cs 8 and Lassa entry inh 12%.
Screening COC(=O)Cc1c(C)c2ccc(OCC(=O)c3ccc(OC)c(OC)c3)cc2oc1=O returned FMDV antiviral -23%, HCV inh inconclusive, MARV entry inh -3%[46.1 µM], Shiga inhibitor 24, Cycloheximide cs -1 and Lassa entry inh -3%[46.1 µM].
For CN(C)C1=NC[C@H](Cc2ccccc2)N1CC1CCCC1 the results were FMDV antiviral -20% and HCV inh inconclusive.
For COc1ccc(/C=N/NC(=O)c2ccc(F)cc2)cc1CN1CCc2cc(OC)c(OC)cc2C1C (stereo unspecified) the results were FMDV antiviral -2%, HCV inh inconclusive, MARV entry inh inconclusive, Shiga inhibitor 6, Cycloheximide cs 12 and Lassa entry inh -28%[46.1 µM].
Screening CC(=O)Nc1ccc(Nc2cc(C)c3ccccc3n2)cc1 returned FMDV antiviral -6%, HCV inh -21%, Shiga inhibitor 61 and Cycloheximide cs -3.
For CC(=O)c1ccc(OCC(=O)NC2CCCCCC2)cc1 the results were FMDV antiviral 0%, HCV inh 10%, MARV entry inh -10% and Lassa entry inh 14%.
For O=C(CSc1ccccc1)NCc1ccc(F)cc1 the results were FMDV antiviral 53%, HCV inh 8%, MARV entry inh inconclusive, Shiga inhibitor 80*, Cycloheximide cs 40* and Lassa entry inh inconclusive.
For C/C(CC(=O)Nc1cc(C)ccn1)=N\NC(=O)c1ccncc1 the results were FMDV antiviral 0%, HCV inh -4%, MARV entry inh 13%[46.1 µM], Shiga inhibitor 20, Cycloheximide cs 8.6* and Lassa entry inh 25%[46.1 µM].
CCO[C@@H]1OC(C(=O)NCc2nc3ccccc3[nH]2)=C[C@H](C(C)(C)C)[C@H]1CCCO was read as FMDV antiviral -29% and HCV inh -9%.
O=C(CSc1cccc[n+]1[O-])Nc1cccc(Oc2ccccc2)c1 was read as FMDV antiviral 5%, HCV inh -4%, MARV entry inh -2%, Shiga inhibitor 28, Cycloheximide cs 21* and Lassa entry inh inconclusive.
Screening O=C(CSc1ccc2ccccc2n1)c1ccc2c(c1)OCO2 returned FMDV antiviral 5%, HCV inh -21%, MARV entry inh 56%, Shiga inhibitor 104*, Cycloheximide cs 53* and Lassa entry inh inconclusive.
Nc1c2c(nc3sc4c(c13)CCCC4)CCCCCC2 was read as FMDV antiviral -9%, HCV inh -9%, MARV entry inh 6%, Shiga inhibitor 15, Cycloheximide cs 2 and Lassa entry inh 4%.
For C#CCOCCOCCOCCNc1nc(N2CCN(C(=O)CCCCCCCCCCNC(=O)[C@H](CCCCN)n3cc(C)nn3)CC2)nc(N2CCN(C(=O)CCCCCCCCCCNC(=O)[C@@H]([C@H](C)O)n3cc(C)nn3)CC2)n1 the results were FMDV antiviral -13% and HCV inh 2.8µM*.
C=CCc1ccccc1OCC(O)CN(C(C)C)C(C)C (stereo unspecified) was read as FMDV antiviral -15%, HCV inh -12%, MARV entry inh 6.3µM*, Shiga inhibitor -3, Cycloheximide cs -4 and Lassa entry inh inconclusive.
